Assay outcomes from PubChem BioAssay.
Hits are enriched below; roughly 11% of the tested compounds scored in any of these assays.
HttQ103 aggreg = qHTS Multiplex Assay to Identify Dual Action Probes in a Cell Model of Huntington: Aggregate Formation (GFP); AID 1688, 2009; 220,000 tested, 1.1% active; Potency, µM (doses to about 46.1 µM), most hits filed as inhibitors; PC12 HttQ103-GFP aggregates, Acumen cytometry, 40 h; note: nearly all actives have a fitted effect of over 60% in size
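Aggregate formation scored by laser-scanning cytometer (488 excitation, 500–530 emission) in lysed PC12 cells expressing Q103-GFP after 100 nM tebufenozide induction; library tested in dose series, with ATPLite reagent added in the multiplex.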
CBFb-RUNX1 inh = qHTS Assay for Compounds Blocking the Interaction Between CBF-beta and RUNX1 for the Treatment of Acute Myeloid Leukemia; AlphaScreen CBFb-His/RUNX1-biotin binding, biochemical; 230,000 tested, under 10 active; Runt-related transcription factor 1 (Homo sapiens) + Core-binding factor subunit beta …; Potency, µM (highest dose often 59.8 µM), actives largely listed as inhibitors
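CBFb-His/RUNX1-biotin, 30 nM each, preincubated 20 min RT; compound 15 min RT; Ni + streptavidin beads 50 ng each, 90 min RT; AlphaScreen read.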
ALDH1A1 inh = qHTS Assay for Inhibitors of Aldehyde Dehydrogenase 1 (ALDH1A1); AID 1030, 2008; 220,000 tested, 7.3% active; Aldehyde dehydrogenase 1A1 (Homo sapiens), P00352; Potency, µM (doses to about 75.3 µM), hits mostly inhibitors; Purified ALDH1A1, NADH fluorescence, propionaldehyde substrate; active = well fitted inhibition curve with a large enough effect, not every such curve was filed as active; inconclusive = small, poorly fitted or top-dose-only effect, or another doubt; inactive = no such curve, though single readings can be large or run the other way
Target sequence (P00352 whole entry, looked up): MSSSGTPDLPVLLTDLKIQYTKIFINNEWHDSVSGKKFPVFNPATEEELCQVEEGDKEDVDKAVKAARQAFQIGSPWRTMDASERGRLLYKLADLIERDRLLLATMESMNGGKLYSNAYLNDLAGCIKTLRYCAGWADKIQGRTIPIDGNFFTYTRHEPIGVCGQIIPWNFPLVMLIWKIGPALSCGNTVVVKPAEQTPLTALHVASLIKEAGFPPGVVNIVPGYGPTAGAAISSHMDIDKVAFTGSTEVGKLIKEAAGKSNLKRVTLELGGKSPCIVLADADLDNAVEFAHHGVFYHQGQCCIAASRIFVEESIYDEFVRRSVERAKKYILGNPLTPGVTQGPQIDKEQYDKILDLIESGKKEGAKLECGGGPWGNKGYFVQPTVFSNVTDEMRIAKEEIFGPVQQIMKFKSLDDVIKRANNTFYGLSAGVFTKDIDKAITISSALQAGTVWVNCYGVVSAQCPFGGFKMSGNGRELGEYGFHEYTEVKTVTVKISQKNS
HTT ATP protect = qHTS Multiplex Assay to Identify Dual Action Probes in a Cell Model of Huntington: Cytoprotection (ATP) | PC12 HTT-Q103 induced, cytoprotection, ATP luminescence, 40 h | 230,000 tested, 0.14% active | Potency, µM (top dose mostly 56.4 µM), actives largely listed as activators; note: nearly all actives have a fitted effect of over 45% in size
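Rat PC12, Q103 Htt exon1-GFP fusion, ecdysone promoter; tebufenozide inducer 100 nM final; compound titration; qHTS, 1500 cells/well; ATPlite luminescent read.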
PNC inhibitor = High Content Assay for Compounds that inhibit the Assembly of the Perinucleolar Compartment. PC3M PTB-GFP, PNC prevalence imaging, 16 h; stronger effect = lower value. activity change (PNC), negative = inhibition, % at 10 µM. 140,000 tested, 3.1% active. AID 2417, 2010;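 active = readout at or below -70, meaning at least 70% loss of cells showing the perinucleolar compartment, a nuclear body marking cancer cells; inconclusive = readout between -30 and a set limit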
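PC3M cells stably expressing PTB-GFP, 750–1000 cells/well, treated 16 h at 37 °C with compound (23 nl of library stock), in duplicate. After paraformaldehyde fixation and Hoechst stain, imaged at 20x; PNC prevalence scored by image analysis.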
HPGD block = qHTS Assay for Inhibitors of HPGD (15-Hydroxyprostaglandin Dehydrogenase); AID 894, 2007; 150,000 tested, 4.3% active; Potency, µM, actives largely listed as inhibitors; purified HPGD, NADH fluorescence kinetic, PGE2 substrate; active = well fitted inhibition curve with a large enough effect, not every such curve was filed as active; inconclusive = small, poorly fitted or top-dose-only effect, or another doubt; inactive = no such curve, though single readings can be large or run the other way
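20 nM HPGD preincubated 15 min at room temperature with compound in 50 mM Tris-HCl pH 8, 0.01% Tween 20. Started with 1 mM NAD+ and 30 uM prostaglandin E2; NADH fluorescence (360/450 nm) read 5 times over 30-s intervals, last minus first.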
A number is an active result; i = inactive; ? = inconclusive; nt = no result given; [ ] = remark or other dose. Unless noted, calls come from the whole dose curve; as a rule, active = well fitted curve in the direction sought with a large enough effect; inconclusive = small, poorly fitted or top-dose-only effect, or another doubt; inactive = no such curve, though single readings can be large; an effect the other way counts as inactive or inconclusive.

SMILES	HttQ103 aggreg	CBFb-RUNX1 inh	ALDH1A1 inh	HTT ATP protect	PNC inhibitor	HPGD block
CC1CCc2nc(NC(=O)C3CCCO3)sc2C1 (configuration not stated)	i	i	20µM	i	?	i
CC1(C)S[C@@H]2[C@H](C(=O)O)N=C(Cc3ccccc3)N2[C@H]1C(=O)O	nt	nt	i[13.5 µM]	i[10 µM]	nt	i
COc1ccc(C2SCC(C(=O)NCc3ccc(F)cc3)N2C(C)=O)cc1 (configuration not stated)	i	i	i	i	i	i
CS(=O)(=O)N1CCN(c2ccccc2NC(=O)c2ccc(Br)o2)CC1	i	i	3.2µM	i	i	i
CC(C)(C)COS(=O)OCC(C)(C)C	nt	nt	i[13.5 µM]	i[10 µM]	nt	i
Cc1cc(S(=O)(=O)N2CCC(NC(=O)C34CC5CC(CC(C5)C3)C4)CC2)ccc1-n1cnnn1	i	i	?	i	i	i
CC(=O)N1CCC2(CCCN(c3ccccn3)C2)CC1	nt	nt	?	i	nt	?
COc1ccc(N2CCN(C(=O)c3ccc(NS(=O)(=O)c4ccccc4)cc3)CC2)cc1	i	i	i	i[1.9 µM]	i	i
COc1ccc(S(=O)(=O)N2CCCN(CC(=O)Nc3ccc(OC)c(Cl)c3)CC2)cc1	i	i	1.6µM	i	i	i
COc1ccc(C2=CC(c3ccc(F)cc3)n3nnnc3N2)cc1 (configuration not stated)	i	i	i	i	i	i
COc1cc(CNc2ccc(N3CCCC3)cc2)ccc1OCc1ccccc1	i	i	7.9µM	i[10 µM]	i	i
COC(=O)c1cc(OC)c(OC)cc1NC(=O)CSc1nnnn1Cc1ccccc1	i	i	13µM	i	i	?
Cc1cccc(C)c1NC(=O)N1C2CCCC1CC(NC(=O)C(C)(C)C)C2 (configuration not stated)	i	i	i	i[10 µM]	-96.4	i
Cc1nn(C)c(C)c1/C=N/NC(=O)c1csc2ccccc12	i	i	22µM	i[10 µM]	?	i
Cc1ccc(NC(=O)c2cncc(Br)c2)c(O)c1	i[9.22 µM]	i	i	i	nt	nt
CC1(C)CC(=O)C(N=Nc2ccc(C(F)(F)F)cc2[N+](=O)[O-])=C(O)C1	i[9.22 µM]	i	3.5µM	i[10 µM]	nt	nt
CCOC(=O)c1sc(=S)n(-c2ccc(F)c(F)c2)c1N	i	i	12.6µM	i[0.074 µM]	i	?
CN(C)c1ccc(C(=O)OCC(=O)NC2CCCCCC2)cc1	i	i	i	i	nt	nt
O=[N+]([O-])c1ccc(-n2nncc2-c2ccc(Cl)cc2)cc1	i	i	i	i[10 µM]	i	i
O=C(Nc1nc(-c2cccs2)c(C(=O)C(F)(F)F)s1)c1ccccc1	10µM	i[2.36 µM]	i	nt	i	i
COc1ccccc1C(=O)NNC(=O)c1ccc(NC(=O)CC(C)C)cc1	i[9.22 µM]	i	i	i[10 µM]	nt	nt
Cc1noc(NC(=O)c2ccccc2Cl)c1C#N	i	i	i	i[10 µM]	i	i
CC[C@H]1C2=C3C(CC[C@H]4C(OCc5ccc(F)cc5C(F)(F)F)OC[C@](C)([C@@H]34)N(C(=O)OC(C)(C)C)C2)C(COC)C1COC (some centres not stated)	nt	i	i	i	nt	i
CCCOc1ccc(C(C)=O)cc1CN1CCOCC1	i	i	i	i[10 µM]	i	i
CC(=C\c1ccccc1)/C=C1/SC(=O)N(CCCC(=O)Nc2ccc(C(=O)O)cc2)C1=O	i[9.22 µM]	i	i	i	nt	nt
SMILES	HttQ103 aggreg	CBFb-RUNX1 inh	ALDH1A1 inh	HTT ATP protect	PNC inhibitor	HPGD block
O=C(O)c1ccccc1C(=O)N1CCN(c2cccc(Cl)c2)CC1	i	i	?	i[10 µM]	?	i
CCNc1nc(CN2CCOCC2)nc2sc3c(c12)CCC3	i	i	?	i	i	i
COc1ccc(Oc2ncnc3c2ncn3Cc2ccccc2)cc1	i	i	i	i	i	8.91µM
O=C(NCC1CCCO1)c1ccc(COc2ccccc2Br)cc1 (configuration not stated)	i	?	i	nt	i	3.98µM
CC1SC(c2cccc(Cl)c2)NC1=O (configuration not stated)	i	i	11.2µM	i	i	?
CC(/C=C1\SC(=S)N(CCCC(=O)Nc2ccc(C(=O)O)c(O)c2)C1=O)=C\c1ccccc1	i	i	6.3µM	i[10 µM]	i	?
S=c1[nH]nc(-c2ccncc2)n1Cc1ccccc1	i	i	i	i	?	i
CC1CCc2c(sc3nc(SCC(=O)NCc4ccco4)nc(N)c23)C1 (configuration not stated)	i	i	i	i[0.074 µM]	i	14µM
O=CN1CCc2c([nH]c3ccccc23)C1c1cccc2cccnc12 (configuration not stated)	nt	i	i	i	nt	i
CS(=O)c1ccccc1COC(=O)Nc1ccc(Cl)cc1 (configuration not stated)	i	i	?	i[10 µM]	-80	i
Cc1nnc(C)n1/N=C/c1ccccc1	i	i	i	i	i	i
Cc1ccc(-n2nc(-c3cccs3)cc2C(=O)NCC2CCCO2)c(C)c1 (configuration not stated)	i	i	20µM	i[10 µM]	i	1µM
Cc1ccc2nc(N3CC(=O)Nc4ccccc43)nc(-c3ccccc3)c2c1	i	i	i	i[10 µM]	i	i
Clc1ccccc1-c1ccc2ncnc(NC3CCNCC3)c2c1	nt	nt	i	i	nt	nt
NNC(=O)c1sccc1OCc1ccc(F)cc1	i	i	10µM	i	nt	nt
CCC(=O)NC1=C(NC(C)c2ccccc2)C(=O)c2ccccc2C1=O (configuration not stated)	i[9.22 µM]	i	i	i	i	i
CCc1nn(CCCC(=O)N2CCc3ccccc3C2)c(=O)c2cc3occc3n12	i	i	?	i	i	32µM
O=C(COc1ccc(Br)cc1CNCCc1ccccc1)NCc1ccccc1	12.6µM	i	?	i	nt	nt
N#C/C(=C(/O)COc1ccccc1)c1nnc2n1CCCCC2	i	i	7.9µM	i	nt	nt
COc1ccc2nc(SCC(=O)Nc3ccc(S(=O)(=O)Nc4nccc(C)n4)cc3)[nH]c2c1	i	i	?	i	i	28.2µM
CCS(=O)(=O)c1nc(S(=O)(=O)c2ccc(Cl)cc2)c(N2CCc3ccccc3C2)s1	i	i	1.4µM	i[10 µM]	?	i
COc1cccc(-c2cncnc2N(C)Cc2ccco2)c1	nt	nt	?	i	nt	nt
O=S(=O)(NCc1cn2ccsc2n1)c1cccs1	i	i	i	i	i	i
N=c1c2c(n(Cc3ccc(Br)cc3)c3c1CCC3)CCCC2	?	i	i	i[10 µM]	-123	i
c1ccc(-c2csc3nnc(SCc4ccc5c(c4)OCO5)n23)cc1	10µM	i	?	i[10 µM]	i	22µM
CO[C@H]1COC(=O)CCC[C@@H](C)[C@H](OC)COC(=O)[C@H]2CCCN2C(=O)C/C=C\[C@@H]1C	nt	i[13.1 µM]	i[13.5 µM]	i[10 µM]	nt	nt
O=C(NCCc1cn2ccsc2n1)c1cccs1	i	i	?	i	i	25µM
